According to PubChem BioAssay (NCI):
Compounds without any hit were thinned out: in the full panel of roughly 79,000, 15% have a hit. Values without a mark were called inactive. The source made the active and inactive calls. No stated cut-off is given here; in the data, active means growth inhibition above about 70%; inactive means the rest.

Test: NCI Yeast Anticancer Drug Screen. Data for the rad50EPP+ strain (AID 151);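 further: 0% = growth of vehicle-treated control cultures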
Conditions: S. cerevisiae rad50 mutant strain, at 100.0 µM, hits give high values
Outline: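 Strain rad50EPP+; compound exposure; % growth inhibition vs vehicle.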

SMILES	growth inhibition
COc1ccc(/C=C2\SC(=S)N(/C=C/c3nc4ccccc4[nH]c3=O)C2=O)cc1OC	63%
N#CN=Nc1cc(Cl)c(N=NC#N)cc1Cl	79% (active)
Cc1ccc(S(=O)(=O)Oc2cc(Cl)c(Cl)cc2Cl)cc1	66%
c1ccc2c(c1)Oc1cccc3cccc-2c13	63%
O=C(c1ccc(Cl)cc1Cl)C(Cl)Cl	96% (active)
CC(C)C1=CCC2C(=C1)CCC1C(C)(C(=O)O)CCCC21C (stereo unspecified) (tested in a mixture with another compound)	47%
COc1cc(/C=C2\CCc3ccccc3C2=O)cc(OC)c1OC	40%
CC(=O)[O][Bi]([c]1ccccc1)[c]1ccccc1	24%
S=C(N/N=C/c1ccccn1)Nc1ccc(Cl)cc1	-12%
COc1cc(CC2CC(c3ccc4c(c3)OCO4)OC2=O)cc(OC)c1OC (stereo unspecified)	8%
CNC1C(OC2C(OC3C(O)C(O)C(N=C(N)N)C(O)C3N=C(N)N)OC(C)C2(O)CO)OC(CO)C(O)C1O (stereo unspecified)	-10%
NNC(=O)CCc1ccc2ccc3ccccc3c2c1	58%
Oc1ccc2ccccc2c1C(c1ccc(Cl)cc1)c1c(O)ccc2ccccc12	-44%
CCCCN(CCCC)CCSc1ccc(Cl)cc1	55%
CCC(C)COC(=O)c1ccc(N=Cc2ccc(C=Nc3ccc(C(=O)OCC(C)CC)cc3)cc2)cc1 (stereo unspecified)	49%
CC1(C)C(=O)OC(n2cc(F)c(=O)[nH]c2=O)C1=O (stereo unspecified)	56%
